The campaign covered roughly 350,000 compounds. About 31,000 (8.9%) were called active. Inconclusive results (about 15%) are left out. The sample holds actives, similar compounds and a random draw of the others, so the mix is not that of the screen. Values without a mark were called inactive. Calls follow the shape of the dose curve; as a rule, active = well fitted inhibition curve with a large enough effect; inconclusive = small, poorly fitted or top-dose-only effect; inactive = no such curve, though single readings can be large or run the other way.
Target: Histone-lysine N-methyltransferase EHMT2 (Homo sapiens) (UniProt Q96KQ7)
Assay: qHTS Assay for Inhibitors of Histone Lysine Methyltransferase G9a; also: nearly all actives have a fitted effect of over 75% in size
Conditions: G9a H3K9 monomethylation, AlphaScreen, 2 h; series mostly up to 59 µM; activity, negative = inhibition: at the top concentration
Procedure, shortened: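 Step 1: enzyme (final 20 nM) with compound, 15 min RT. Step 2: substrate peptide 500 nM and SAM 20 uM, 2 h RT. Step 3: anti-H3K9me1 antibody and AlphaScreen beads, 10 min, then plate read.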
% is scaled to controls: 0 for no effect and ±100 for the full control effect; potency is read from the fitted curve at half-maximal effect.

Sequence of Histone-lysine N-methyltransferase EHMT2 (Homo sapiens) (Q96KQ7 913-1193 limits assumed): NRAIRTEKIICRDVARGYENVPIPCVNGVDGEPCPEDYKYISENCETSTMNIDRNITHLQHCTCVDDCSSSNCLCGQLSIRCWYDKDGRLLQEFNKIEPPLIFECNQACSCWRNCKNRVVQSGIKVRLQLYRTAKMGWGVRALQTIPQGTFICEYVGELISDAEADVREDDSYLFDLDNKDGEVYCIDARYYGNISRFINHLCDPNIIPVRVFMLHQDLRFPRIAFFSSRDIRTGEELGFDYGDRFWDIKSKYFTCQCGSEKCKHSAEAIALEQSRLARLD

Row | SMILES | activity, negative = inhibition | Potency
1 | C/C(N)=C(/C#N)C(=O)COC(=O)C1=NN(c2ccccc2)C(=O)CC1 | 10.9% [at 102 µM] | 
2 | COc1ccc(Cn2ccc3nc(C)c(C(=O)Nc4ccc(C)c(F)c4)cc3c2=O)cc1 | 0.748% | 
3 | CC(=O)c1ccc(NC(=O)c2ccc(-n3cncn3)c([N+](=O)[O-])c2)cc1 | 15% [at 102 µM] | 
4 | COc1ccc(CCNc2ncnc3c2nnn3Cc2ccccc2)cc1 | 5.34% [at 102 µM] | 
5 | CCc1cccc(NC(=O)CCCN2C(=O)C(c3ccccc3)Oc3cccnc32)c1 (configuration not stated) | 26% [at 0.0925 µM] | 
6 | COc1cccc(C2=CC(=O)C[C@H](c3ccc(OC)c(OC)c3)C2)c1 | -2.09% [at 2.33 µM] | 
7 | CC(=O)c1cc2c(cc1NC(=O)Cn1nc(-c3ccc(F)cc3)ccc1=O)OCO2 | -6.97% | 
8 | Cc1nc2nc(SCC(=O)c3ccccc3)[nH]c2cc1Br | -7.31% [at 102 µM] | 
9 | Cc1ccccc1CNC(=O)CCc1cn(Cc2ccccc2C)c2ccccc12 | -27.4% | 
10 | CS(=O)(=O)c1sc(C(=O)NC(=S)Nc2ccc(OC(F)(F)F)cc2)c2c1C=CCC2 |  | 50.1 µM (active)
11 | CCCCN(C(=O)CCNC(=O)NC12CC3CC(CC(C3)C1)C2)c1c(N)n(CCCC)c(=O)[nH]c1=O | -3.13% [at 0.501 µM] | 
12 | Cc1ccc(NC(=O)CCCNC(=O)c2ccc(Cl)cc2)cc1S(=O)(=O)N1CCOCC1 | -11.6% | 
13 | Cc1ccc(CSCC(=O)N(C)CC(=O)Nc2ccc(C)cc2)cc1 | -0.261% [at 102 µM] | 
14 | Cc1ccccc1CSc1nc2c([nH]c3ccccc32)c(=O)n1C | 9.49% | 
15 | Cc1ccc(-n2ncc3c(=O)n(Cc4cccc(C(F)(F)F)c4)cnc32)cc1C | 4.7% | 
16 | Cc1c(-c2cccc(NC(=O)C(C)(C)C)c2)nc2ncccn12 | 9.24% | 
17 | N#Cc1ccccc1-n1c(N)c(C(=O)N2CCCC2)sc1=S | 19.8% [at 0.501 µM] | 
18 | Cc1ccc(-n2c(=O)c3cccnc3n2CC(=O)NCc2ccc(F)cc2)cc1C | 5.6% | 
19 | O=C(Nc1ccccc1F)C(c1ccccc1)N1Cc2ccccc2C1=O (configuration not stated) | -1.89% | 
20 | O=C(CNC(=O)c1ccccc1Br)NNC(=O)c1cccs1 | 7.12% [at 102 µM] | 
21 | Cc1ccc2c(CSc3nncs3)cc(=O)oc2c1 |  | 50.1 µM (active)
22 | CCc1cc2c(cc(C(=O)OC)n2Cc2nc(-c3ccc(C)cc3)oc2C)s1 | -24.2% | 
23 | COCCCn1c(CCC(=O)O)ccc1-c1ccc(F)cc1 |  | 11.2 µM (active)
24 | Cc1ccc(C)c(Cn2c(C(=O)O)c(CNCc3cccs3)c3ccccc32)c1 | -1.51% | 
25 | CC(=O)Nc1ccc(C(=O)CSc2nc3ccc(C)cc3[nH]2)cc1 |  | 7.08 µM (active)
26 | Cc1noc(C)c1COc1ccc(C(=O)NCCOc2ccccc2)cc1 | 19.8% [at 12.7 µM] | 
27 | COc1cccc(NC(=O)CN2CCN(CC(=O)Nc3ccccc3Cl)CC2)c1 |  | 35.5 µM (active)

Source: PubChem BioAssay AID504332 (National Center for Advancing Translational Sciences (NCATS), 2011)
